In PubChem BioAssay (NCI):
About 83,000 compounds went through this panel and 20% of them were active in at least one assay; those are over-represented in the sample as a whole.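 Cell lines were cultured in 96-well plates, exposed to a single compound concentration, and assessed for percent growth 48 hours later.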 Active and inactive are the calls of the source. Rule for the calls: active = growth percent below 10; inactive = the rest.

What was measured:
Test in all cases: NCI-60 one-dose screen, 48 h (100 = growth as untreated, 0 = no growth, -100 = all killed)
HT29 colon = conditions: 10 µM unless noted
SNB-75 CNS = conditions: 10 µM unless noted
SNB-19 CNS = conditions: 10 µM unless noted
U251 CNS = conditions: 10 µM unless noted
PC-3 prostate = conditions: 10 µM unless noted
SK-MEL-5 melanoma = conditions: 10 µM unless noted
UACC-62 melanoma = conditions: 10 µM unless noted
LOX IMVI melanoma = conditions: 10 µM unless noted
SK-MEL-28 melanoma = conditions: 10 µM
SK-MEL-2 melanoma = conditions: 10 µM unless noted
EKVX NSCLC = conditions: 10 µM unless noted
SN12C renal = conditions: 10 µM unless noted
UO-31 renal = conditions: 10 µM unless noted
TK-10 renal = conditions: 10 µM unless noted
ACHN renal = conditions: 10 µM unless noted
CAKI-1 renal = conditions: 10 µM unless noted
A498 renal = conditions: 10 µM unless noted
CCRF-CEM leukemia = conditions: 10 µM unless noted
MOLT-4 leukemia = conditions: 10 µM unless noted

Measured: growth

CC1=C(C(=O)OCC2CCN(C(=O)OC(C)(C)C)CC2)[C@@H](c2cccc(C#N)c2)C2=C(CC(C)(C)CC2=O)N1
active: SK-MEL-5 melanoma 3.59% | LOX IMVI melanoma 9.5%
inactive: HT29 colon 18.3% | SNB-75 CNS 56.9% | SNB-19 CNS 43% | U251 CNS 41.4% | PC-3 prostate 48% | UACC-62 melanoma 43% | SK-MEL-28 melanoma 61.3% | SK-MEL-2 melanoma 70.4% | EKVX NSCLC 63.7% | SN12C renal 42.7% | UO-31 renal 42.1% | TK-10 renal 68.5% | ACHN renal 38.5% | CAKI-1 renal 38.4% | A498 renal 75.3% | CCRF-CEM leukemia 36.8% | MOLT-4 leukemia 12.5%

Cc1nc2ccccc2c(/C=C/c2ccccc2)c1C(=O)/C=C/c1ccc(Cl)cc1
active: HT29 colon -8.66% | U251 CNS -33.2% | LOX IMVI melanoma -90.3% | CCRF-CEM leukemia 3.51% | MOLT-4 leukemia 5.62%
inactive: SNB-75 CNS 57.8% | SNB-19 CNS 13.6% | PC-3 prostate 33.9% | SK-MEL-5 melanoma 32.4% | UACC-62 melanoma 34.9% | SK-MEL-28 melanoma 19.2% | SK-MEL-2 melanoma 14.7% | EKVX NSCLC 39.9% | SN12C renal 19.7% | UO-31 renal 11.1% | TK-10 renal 21.9% | ACHN renal 14.3% | CAKI-1 renal 12.6% | A498 renal 36.7%

Nc1ccc(-n2c(=O)oc3ccc(Cl)cc3c2=O)c(Cl)c1
inactive: SNB-19 CNS 16.2%
active: HT29 colon 3.86% | SNB-75 CNS -41.3% | U251 CNS -8.77% | PC-3 prostate 2.14% | SK-MEL-5 melanoma -83.9% | UACC-62 melanoma -34.9% | LOX IMVI melanoma 0.455% | SK-MEL-28 melanoma -10.6% | SK-MEL-2 melanoma -31.6% | EKVX NSCLC 4.42% | SN12C renal -0.532% | UO-31 renal 0.242% | TK-10 renal 8.25% | ACHN renal 5.28% | CAKI-1 renal -21.5% | A498 renal -67% | CCRF-CEM leukemia 0.0077% | MOLT-4 leukemia -33.5%

Nc1n[nH]c2ccc([C@@H]3Nc4ccc5[nH]ncc5c4[C@H]4[C@H]5CCC(C5)[C@H]43)cc12
active: HT29 colon 2.25% | A498 renal -20.5%
inactive: SNB-75 CNS 11.4% | SNB-19 CNS 33.4% | U251 CNS 20.1% | PC-3 prostate 25.6% | SK-MEL-5 melanoma 16.9% | UACC-62 melanoma 40.5% | LOX IMVI melanoma 14.7% | SK-MEL-28 melanoma 57.7% | SK-MEL-2 melanoma 29.5% | EKVX NSCLC 40.2% | SN12C renal 24.6% | UO-31 renal 46.3% | TK-10 renal 60.8% | ACHN renal 27.7% | CAKI-1 renal 16.4% | CCRF-CEM leukemia 17% | MOLT-4 leukemia 18%

O=C1NC(=O)C(=Cc2cn(Cc3cn(Cc4ccc(Cl)cc4Cl)nn3)c3ccccc23)C(=O)N1
inactive: HT29 colon 111% | SNB-75 CNS 75.4% | SNB-19 CNS 88.5% | U251 CNS 91% | PC-3 prostate 89.6% | SK-MEL-5 melanoma 69.5% | UACC-62 melanoma 67.6% | LOX IMVI melanoma 80.1% | SK-MEL-28 melanoma 107% | SK-MEL-2 melanoma 79.3% | EKVX NSCLC 104% | SN12C renal 90.4% | UO-31 renal 63.9% | TK-10 renal 68.8% | ACHN renal 102% | CAKI-1 renal 56.3% | A498 renal 38.3% | CCRF-CEM leukemia 76.4% | MOLT-4 leukemia 84.6%

Cc1c(C(=O)OCCO)cc(-c2ccc(Cl)cc2)n1-c1ccc(Cl)cc1Cl
inactive: HT29 colon 74.6% | SNB-75 CNS 82.3% | SNB-19 CNS 90.6% | U251 CNS 77.7% | PC-3 prostate 70.4% | SK-MEL-5 melanoma 67.1% | UACC-62 melanoma 54.5% | LOX IMVI melanoma 65.1% | SK-MEL-28 melanoma 70.8% | SK-MEL-2 melanoma 95.9% | EKVX NSCLC 63.8% | SN12C renal 61.1% | UO-31 renal 69.4% | TK-10 renal 101% | ACHN renal 71.4% | CAKI-1 renal 63.6% | A498 renal 77.3% | CCRF-CEM leukemia 65.4% | MOLT-4 leukemia 49.8%

O=c1oc2ccc(-c3ccc(F)cc3F)cc2c(=O)n1-c1cccc(C(F)(F)F)c1
inactive: HT29 colon 31.3% | SNB-19 CNS 14.4% | LOX IMVI melanoma 25.7% | SK-MEL-28 melanoma 25% | EKVX NSCLC 13.5% | TK-10 renal 11.6% | CCRF-CEM leukemia 10.4%
active: SNB-75 CNS -7.33% | U251 CNS 4.94% | PC-3 prostate 3.58% | SK-MEL-5 melanoma -76.4% | UACC-62 melanoma 7.26% | SK-MEL-2 melanoma -15.9% | SN12C renal 4.72% | UO-31 renal 1.41% | ACHN renal 6.31% | CAKI-1 renal -12.6% | A498 renal -42.6% | MOLT-4 leukemia 1.99%

COc1ccc(/C=C/C(=O)c2c(C)nc3ccccc3c2/C=C/c2ccccc2)cc1O
inactive: HT29 colon 71.6% | SNB-75 CNS 24.9% | SNB-19 CNS 67.3% | U251 CNS 49% | PC-3 prostate 58.4% | SK-MEL-5 melanoma 59.3% | UACC-62 melanoma 48.6% | LOX IMVI melanoma 33% | SK-MEL-28 melanoma 75.2% | SK-MEL-2 melanoma 66.8% | EKVX NSCLC 90.3% | SN12C renal 62.2% | UO-31 renal 53.3% | TK-10 renal 125% | ACHN renal 62.2% | CAKI-1 renal 52.6% | A498 renal 106% | CCRF-CEM leukemia 32.2% | MOLT-4 leukemia 29.9%

O=C1NC(=S)NC(=O)C1=Cc1cn(Cc2cn(Cc3cccc4ccccc34)nn2)c2ccccc12
inactive: HT29 colon 114% | SNB-75 CNS 79.4% | SNB-19 CNS 97.9% | U251 CNS 102% | PC-3 prostate 93.9% | SK-MEL-5 melanoma 93.9% | UACC-62 melanoma 88.3% | LOX IMVI melanoma 91.1% | SK-MEL-28 melanoma 103% | SK-MEL-2 melanoma 114% | EKVX NSCLC 96.4% | SN12C renal 94.4% | UO-31 renal 67.7% | TK-10 renal 134% | ACHN renal 96% | CAKI-1 renal 80.3% | A498 renal 83.7% | CCRF-CEM leukemia 98.7% | MOLT-4 leukemia 96.2%

O=C(Nc1ccc(Cl)cc1F)c1cc(F)ccc1O
inactive: HT29 colon 10.3% | SNB-19 CNS 22.8% | TK-10 renal 14%
active: SNB-75 CNS -12.4% | U251 CNS -4.4% | PC-3 prostate 3.1% | SK-MEL-5 melanoma -84.4% | UACC-62 melanoma -7.35% | LOX IMVI melanoma 9.69% | SK-MEL-28 melanoma 7.52% | SK-MEL-2 melanoma -29.8% | EKVX NSCLC 8.76% | SN12C renal 3.23% | UO-31 renal 5.66% | ACHN renal 3.61% | CAKI-1 renal -14.3% | A498 renal -55.6% | CCRF-CEM leukemia 8.63% | MOLT-4 leukemia -13.3%

O=c1oc2ccc(Cl)cc2c(=O)n1-c1ccc(I)cc1F
active: SNB-75 CNS -28.4% | U251 CNS -1.68% | PC-3 prostate 1.89% | SK-MEL-5 melanoma -81.5% | UACC-62 melanoma -28.8% | LOX IMVI melanoma 0.538% | SK-MEL-28 melanoma 0.51% | SK-MEL-2 melanoma -24.3% | SN12C renal -1.14% | UO-31 renal 7.35% | ACHN renal 4.07% | CAKI-1 renal -16.3% | A498 renal -75.5% | CCRF-CEM leukemia 7.15% | MOLT-4 leukemia -28.6%
inactive: HT29 colon 33.6% | SNB-19 CNS 18.6% | EKVX NSCLC 11.4% | TK-10 renal 11%

COc1ccc(Cn2cc(Cn3cc(C=C4C(=O)NC(=O)NC4=O)c4ccccc43)nn2)cc1
inactive: HT29 colon 117% | SNB-75 CNS 78.1% | SNB-19 CNS 90.4% | U251 CNS 92.3% | PC-3 prostate 84.8% | SK-MEL-5 melanoma 60.7% | UACC-62 melanoma 64.6% | LOX IMVI melanoma 79.4% | SK-MEL-28 melanoma 102% | SK-MEL-2 melanoma 85.8% | EKVX NSCLC 99.4% | SN12C renal 85.8% | UO-31 renal 56.3% | TK-10 renal 83.7% | ACHN renal 91.4% | CAKI-1 renal 70.1% | A498 renal 22.2% | CCRF-CEM leukemia 85% | MOLT-4 leukemia 75.3%

CC1=C(C(=O)OCC2CCN(C(=O)OC(C)(C)C)CC2)[C@H](c2cccc(Br)c2)C2=C(CC(C)(C)CC2=O)N1
inactive: HT29 colon 16.7% | SNB-75 CNS 47.8% | SNB-19 CNS 42.5% | U251 CNS 30% | PC-3 prostate 17.5% | UACC-62 melanoma 36.1% | LOX IMVI melanoma 17.5% | SK-MEL-28 melanoma 50.1% | SK-MEL-2 melanoma 61.1% | EKVX NSCLC 49.4% | SN12C renal 31.2% | UO-31 renal 31.2% | TK-10 renal 38.9% | ACHN renal 27.9% | CAKI-1 renal 26.6% | A498 renal 49.5% | CCRF-CEM leukemia 17.9%
active: SK-MEL-5 melanoma -32.8% | MOLT-4 leukemia 4.54%

O=C(Nc1ccc(Br)cc1F)c1cc(I)ccc1O
inactive: HT29 colon 92.4% | SNB-19 CNS 13.3% | LOX IMVI melanoma 13.7% | SK-MEL-28 melanoma 19.1% | EKVX NSCLC 43.8% | TK-10 renal 12.9% | CCRF-CEM leukemia 11.9%
active: SNB-75 CNS -9.93% | U251 CNS 3.12% | PC-3 prostate 7.07% | SK-MEL-5 melanoma -68.4% | UACC-62 melanoma 3.48% | SK-MEL-2 melanoma -26.7% | SN12C renal 5.88% | UO-31 renal 2.04% | ACHN renal 6.1% | CAKI-1 renal -16.8% | A498 renal -40.9% | MOLT-4 leukemia 6.68%

CC[C@]1(O)C[C@@H]2CN(CCc3c([nH]c4ccccc34)[C@@](C(=O)OC)(c3cc4c(cc3OC)N(C)[C@H]3[C@@](O)(C(=O)OC)[C@H](OC(=O)CCCBr)[C@]5(CC)C=CCN6CC[C@]43[C@@H]65)C2)C1
inactive: SNB-75 CNS 13.2% | SNB-19 CNS 28.8% | U251 CNS 13.5% | PC-3 prostate 20.1% | UACC-62 melanoma 34.8% | SK-MEL-28 melanoma 67.3% | SK-MEL-2 melanoma 13.6% | EKVX NSCLC 31% | SN12C renal 23.9% | UO-31 renal 37.7% | TK-10 renal 46.5% | ACHN renal 28.2% | MOLT-4 leukemia 17.3%
active: HT29 colon 4.86% | SK-MEL-5 melanoma -42.8% | LOX IMVI melanoma 8.02% | CAKI-1 renal 9.84% | A498 renal -1.7% | CCRF-CEM leukemia 6.76%

CN1CCN(Cc2ccc(C(=O)Nc3cncc(C#Cc4cnc5cccnn45)c3)cc2C(F)(F)F)CC1
inactive: HT29 colon 23% | SNB-75 CNS 96.9% | SNB-19 CNS 95% | U251 CNS 65.2% | PC-3 prostate 60.4% | SK-MEL-5 melanoma 74.3% | UACC-62 melanoma 74.2% | LOX IMVI melanoma 56% | SK-MEL-28 melanoma 67% | SK-MEL-2 melanoma 31.8% | EKVX NSCLC 75% | SN12C renal 48.1% | UO-31 renal 21.5% | TK-10 renal 82.8% | ACHN renal 25.6% | CAKI-1 renal 13.9% | A498 renal 11.3% | CCRF-CEM leukemia 32.6% | MOLT-4 leukemia 13.6%
